Compound activity from PubChem.
GSIS activator: GLuc luminescence reporter in INS-1E cells, primary screen for activators of glucose-dependent secretion of insulin; 0.61% of 370,000 active; AID 743287; activation, % at 16.6 µM; INS-1E GLuc reporter insulin secretion, 2-3 h;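 active = lowest replicate activation of at least 40%, so every replicate reaches that level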;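 also: 0% = median of neutral control wells and 100% = median of IBMX positive control wells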
A1 inh: inhibitors of the anti-apoptotic protein A1, read as caspase activation. MEF A1-2A-BIM cells, Caspase-Glo 3/7 luminescence, 3 h; percent of clofoctol response, vehicle zero. caspase activation, % (test concentration not listed). 0.066% of 330,000 active. AID 2462;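 active = over half of replicate activation scores above 10%, or exactly half above 10 with the replicate mean above 10; inconclusive = replicate mean below 10 yet half the replicates above 10; inactive = over half of replicates below 10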
Vif imaging: blocks HIV Vif function; AID 602346; inhibition, % at 7.49 µM; 0.35% of 340,000 active; HEK293T cells, Vif self-association by quenched fluorescence, imaging, 24 h; in the data active = inhibition above about 50%, passing the limit was not always enough; inconclusive = no clear call, values can overlap the other calls; inactive = below about 31%
dFosB activator: enhances mouse delta FosB homodimer DNA binding. 0.99% of 340,000 active. purified delta FosB, TAMRA-CDK5 oligo fluorescence polarization; percent of positive-control signal above neutral wells. P13346. activation, % at 25 µM;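 active = mean activation above about 17%, with every replicate also reaching it, limit read from the data, passing the limit was not always enough; inconclusive = only one of the two conditions met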
Neddylation inh: cullin neddylation inhibition | TR-FRET cullin neddylation, biochemical | inhibition, % at 25 µM | 0.58% of 360,000 active | AID 651699; in the data active = inhibition above about 36%
Target sequence (P61081 whole entry, looked up): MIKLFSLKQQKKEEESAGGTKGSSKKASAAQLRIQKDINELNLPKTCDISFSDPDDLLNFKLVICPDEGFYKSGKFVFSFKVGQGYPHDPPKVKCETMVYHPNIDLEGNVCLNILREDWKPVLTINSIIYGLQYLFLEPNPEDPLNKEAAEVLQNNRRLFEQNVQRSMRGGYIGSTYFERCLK
Target sequence (Q13564 whole entry, looked up): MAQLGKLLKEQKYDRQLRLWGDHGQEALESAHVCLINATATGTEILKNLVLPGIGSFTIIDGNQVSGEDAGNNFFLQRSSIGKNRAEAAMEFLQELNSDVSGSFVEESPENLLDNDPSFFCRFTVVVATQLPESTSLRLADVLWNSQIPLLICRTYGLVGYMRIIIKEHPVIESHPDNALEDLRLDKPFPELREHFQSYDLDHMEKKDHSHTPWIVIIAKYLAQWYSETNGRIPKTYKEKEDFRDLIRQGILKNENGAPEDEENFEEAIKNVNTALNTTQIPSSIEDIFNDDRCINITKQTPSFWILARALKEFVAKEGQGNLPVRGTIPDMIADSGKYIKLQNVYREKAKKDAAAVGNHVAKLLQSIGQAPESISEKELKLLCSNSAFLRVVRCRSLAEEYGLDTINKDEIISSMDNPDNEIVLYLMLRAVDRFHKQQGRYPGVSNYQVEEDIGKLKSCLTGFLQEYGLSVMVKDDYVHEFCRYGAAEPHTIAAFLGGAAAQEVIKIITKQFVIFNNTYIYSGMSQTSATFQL
* = called active by the depositor. Only some compounds are listed: those with a hit (about 1.9% of all), similar ones and a draw of the others.

What do the screens show for `Cc1nn(-c2ccccc2)c2c1C(O)CC(C)(C)C2` (stereo unspecified)?
GSIS activator: 67*; A1 inh: 0; Vif imaging: -1; dFosB activator: -2; Neddylation inh: 0

How did Cc1ccc(C(=O)/C=C/C(=O)c2ccc(C)cc2)cc1 do in these assays?
GSIS activator: 21; A1 inh: 9.9*; Vif imaging: -1; dFosB activator: -4; Neddylation inh: 5

Results for CCOc1cc(/C=C2/NC(=S)NC2=O)ccc1OCc1ccc([N+](=O)[O-])cc1 ?
GSIS activator: 58*; A1 inh: 0; Vif imaging: 9; dFosB activator: 2; Neddylation inh: -28

Results for Cn1ccnc1SCc1cc(=O)[nH]c2ccccc12 ?
GSIS activator: 2; A1 inh: 1; dFosB activator: 5; Neddylation inh: 2

How did C#CCOCCOCCOCCNc1nc(N2CCN(C(=O)CCCCCCCCCCNC(=O)[C@H](CCCCN)n3cc(CCCC(=O)O)nn3)CC2)nc(N2CCN(C(=O)CCCCCCCCCCNC(=O)[C@H](CCCN=C(N)N)n3cc(C[C@@H](C)CC)nn3)CC2)n1 do in these assays?
A1 inh: inconclusive; Vif imaging: 12; dFosB activator: -356; Neddylation inh: -23

Results for C#CCOCCOCCOCCNc1nc(N2CCN(C(=O)CCCCCCCCCCNC(=O)Cn3cc(CCCCCN)nn3)CC2)nc(N2CCN(C(=O)CCCCCCCCCCNC(=O)[C@H](CO)n3cc(CCCCCN)nn3)CC2)n1 ?
A1 inh: 1; Vif imaging: 54*; dFosB activator: -193; Neddylation inh: -37

Results for O=C(NC1CCN(Cc2ccccc2)CC1)c1ccc(Cn2c(=S)[nH]c3ccc(N4CCOCC4)cc3c2=O)cc1 ?
GSIS activator: -1; A1 inh: 0; Vif imaging: -1; dFosB activator: 34*; Neddylation inh: -8

How did COCCn1c(COc2ccccc2)nnc1SCC(N)=O do in these assays?
Vif imaging: 60*; dFosB activator: -5; Neddylation inh: -4

What do the screens show for `CC(=O)Nc1ccc(NC(=O)c2cc(-c3cc(C)cc(C)c3O)n[nH]2)cc1`?
GSIS activator: 2; A1 inh: 1; Vif imaging: -11; dFosB activator: 22*; Neddylation inh: 32

What do the screens show for `Cc1cc(C)c(O)c(-c2cc(C(=O)Nc3ccc(S(=O)(=O)N4CCOCC4)cc3)[nH]n2)c1`?
A1 inh: 2; Vif imaging: -19; dFosB activator: 23*; Neddylation inh: 3

How did CC(=O)Nc1ccc(NC(=O)c2cc(-c3ccc(F)cc3C)n[nH]2)cc1 do in these assays?
GSIS activator: 1; Vif imaging: -2; Neddylation inh: 5

What do the screens show for `CC(C)[C@H]1CC=CC[C@H](C)Oc2ccccc2C(=O)N(C)[C@@H](C)C(=O)N1` (mixture of isomers)?
GSIS activator: 22

What do the screens show for `COc1ccccc1OC(=O)CCN1c2ccccc2Sc2ccccc21`?
GSIS activator: -31; A1 inh: 0; Vif imaging: 0; dFosB activator: -5; Neddylation inh: -107

What do the screens show for `C#CCOCCOCCOCCNc1nc(N2CCN(C(=O)CCCCCCCCCCNC(=O)[C@H](CCCCN)n3cc(CCO)nn3)CC2)nc(N2CCN(C(=O)CCCCCCCCCCNC(=O)[C@H](CCCN=C(N)N)n3cc(C[C@@H](C)CC)nn3)CC2)n1`?
A1 inh: 0; Vif imaging: 72*; dFosB activator: -312; Neddylation inh: -13

What do the screens show for `Cc1ccc(C(=O)Nc2ccc(S(=O)(=O)N3CCOCC3)cc2)cc1`?
GSIS activator: 1; A1 inh: 1; Vif imaging: 14; dFosB activator: 0; Neddylation inh: 9

What do the screens show for `NNc1ncnc2scc(-c3ccc(Cl)cc3)c12`?
GSIS activator: 8; A1 inh: 0; Vif imaging: -13; dFosB activator: -1; Neddylation inh: -7

How did COc1cc(/C=C(/C#N)c2nc3ccccc3[nH]2)ccc1OCC(=O)Nc1ccccc1C(C)C do in these assays?
GSIS activator: -2; A1 inh: 10.0*; Vif imaging: -3; dFosB activator: -1; Neddylation inh: 25

What do the screens show for `COc1cc(/C=C(/C#N)c2nc3ccccc3[nH]2)ccc1OCC(=O)Nc1ccccc1C`?
GSIS activator: 5; A1 inh: 7.2*; dFosB activator: -7

How did COc1ccc(-c2cc(C(F)(F)F)n3nc(C(=O)NCc4ccco4)cc3n2)cc1 do in these assays?
GSIS activator: -8; A1 inh: 0; Vif imaging: -1; dFosB activator: -16

Results for OCCCNc1ncnc2scc(-c3ccc(Cl)cc3)c12 ?
GSIS activator: 90*; A1 inh: 2; Vif imaging: -4; dFosB activator: -6; Neddylation inh: 7

How did CC(=O)Nc1ccc(-c2ccnc3c2CC(C(=O)NCc2ccccc2)O3)cc1 (stereo unspecified) do in these assays?
GSIS activator: 18; Vif imaging: 66*; Neddylation inh: 9

Results for CCn1c(SCc2cc(=O)[nH]c3ccccc23)nc2c1c(=O)n(C)c(=O)n2C ?
GSIS activator: 49*; A1 inh: -1; Vif imaging: 2; dFosB activator: -3; Neddylation inh: 0

How did COc1ccc(-c2cc(C(F)(F)F)n3nc(C(=O)NCc4ccco4)c(Cl)c3n2)cc1 do in these assays?
A1 inh: -1; Vif imaging: 157*; dFosB activator: -8; Neddylation inh: 38

Results for COCCNC(=O)c1nn2c(C(F)(F)F)cc(-c3ccccc3)nc2c1Cl ?
GSIS activator: 20; A1 inh: 0; Vif imaging: 106*; dFosB activator: -1; Neddylation inh: 18

What do the screens show for `CN(C)C(=O)c1cccc(-c2ccc3n(c2=O)C[C@@H]2[C@@H](CO)[C@H](C(=O)NCC4CC4)N[C@H]32)c1`?
GSIS activator: -4

What do the screens show for `CC(=O)N(C)C[C@H]1Oc2cc(Br)ccc2S(=O)(=O)N([C@@H](C)CO)C[C@H]1C`?
GSIS activator: 18

Results for C[C@H](NC(=O)N(C)C[C@@H]1OCc2ccccc2-c2ccccc2C(=O)N([C@@H](C)CO)C[C@@H]1C)c1ccccc1 ?
GSIS activator: 5

How did O=C(O)CCN1c2ccccc2Sc2ccccc21 do in these assays?
GSIS activator: 69*; A1 inh: 1; Vif imaging: -4; dFosB activator: -6; Neddylation inh: -14

How did COc1cc(/C=C(\C#N)c2nc3ccccc3s2)ccc1OCC(=O)Nc1ccccc1 do in these assays?
A1 inh: 1; Vif imaging: -6; dFosB activator: -35; Neddylation inh: 26

Results for O=C(NCCCn1ccnc1)c1nn2c(C(F)(F)F)cc(-c3ccccc3)nc2c1Cl ?
GSIS activator: 1; A1 inh: 0; Vif imaging: -15; dFosB activator: -12; Neddylation inh: -20
